Assay results reported in PubChem BioAssay AID1626 (SRMLSC, 2009).
Hit rate of the full screen: of about 220,000 compounds, about 2,000 (0.91%) were called active. Not shown: some 2% with an inconclusive outcome. Cut-off read from the data, not from the text of the source: inconclusive = inhibition above about 80% without an active follow-up result; inactive = below that; test concentration not stated here. These entries were drawn from the full list. Measured potencies and affinities stand elsewhere.

Assay: M. tuberculosis H37Rv growth inhibitors, H37Rv strain (AID 1626);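 note: bacteria incubated seven days before Alamar blue readout; 0% = bacteria only wells and 100% = bacteria with antibiotic wells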
Conditions: stronger effect = higher value, concentration not given here

| SMILES | inhibition |
| --- | --- |
| CC(NC(=O)COC(=O)C1CSC2(C)CCC(=O)N12)C12CC3CC(CC(C3)C1)C2 (stereo unspecified) | -1.31% (inactive) |
| O=C(CN1CCN(Cc2ccccc2)CC1)N/N=C/c1ccccc1F | -1.58% (inactive) |
| Cn1cc(CNCc2cn(C)nc2-c2ccc(C3CCCCC3)cc2)cn1 | 8.48% (inactive) |
| COc1ccc(C(=O)c2ccc(Cl)cc2)cc1 | 6.37% (inactive) |
| CCOC(=O)C1CCN(S(=O)(=O)c2ccc(-n3cnnn3)c(C)c2)CC1 | -3.24% (inactive) |
| O=C(COC(=O)c1ccc(Cl)nc1)NCc1ccco1 | -2.82% (inactive) |
| Clc1cccc(Cl)c1Cn1nnc(N2CCCC2)n1 | -4.55% (inactive) |
| O=C(CCCn1c(SCC(=O)c2ccc(Cl)cc2)nc2ccccc2c1=O)NCc1ccco1 | -0.03% (inactive) |
| Cc1cc(C)c2cc(C)c(SCC(=O)NCc3ccco3)nc2c1 | -6.87% (inactive) |
| CCc1ccccc1NC(=S)N1CCNC(=O)C1CC(=O)OC (stereo unspecified) | 3.01% (inactive) |
| Cc1ccc(NC2=C(Cl)C(=O)OC2OC(C)C)cc1 (stereo unspecified) | -6.44% (inactive) |
| CCN(CC)S(=O)(=O)c1ccc(N2CCOCC2)c(NC(=O)c2ccc(NC(C)=O)cc2)c1 | -0.34% (inactive) |
| CC(=S)/C=C1\Sc2ccccc2N1C | -6.98% (inactive) |
| CCCCN1/C(=C/c2ccc3ccccc3[n+]2CC)Sc2ccccc21 | -5.31% (inactive) |
| NC(=O)C1=NOC(CNc2ncc(C(F)(F)F)cc2Cl)C1 (stereo unspecified) | -9.36% (inactive) |
| CCN(CC)S(=O)(=O)c1ccc(C(=O)N2CCc3ccccc32)cc1 | -0.89% (inactive) |
| O=C(/C=C/c1ccccc1)NCc1cccnc1 | -0.63% (inactive) |
| O=C(Nc1ccccc1N1CCN(C(=O)c2ccccc2)CC1)c1cc(Br)ccc1Cl | 8.71% (inactive) |
| COc1c(C)cc(Br)cc1C(=O)Nc1ccccc1N1CCN(C(=O)c2ccccc2)CC1 | 19.8% (inactive) |
| Cc1cc(C)n2[nH]c(=O)c(N=Nc3cccc(C(F)(F)F)c3)c2n1 | 46.9% (inactive) |
| Cc1[nH]n(C2=NCCS2)c(=O)c1N=Nc1ccccc1 | 2.69% (inactive) |
| CN(c1ccccc1C(=O)N1CCN(Cc2ccc3c(c2)OCO3)CC1)S(C)(=O)=O | -0.54% (inactive) |
| O=C(CCC(=O)OCc1cccc(C(=O)Oc2ccccc2)c1)Nc1cccc2ccccc12 | 4.16% (inactive) |

| SMILES | inhibition |
| --- | --- |
| COc1ccc(NC(=O)CCC(=O)OCc2ccc(C(=O)Oc3ccc(Cl)cc3)cc2)cc1 | 23.3% (inactive) |
| CC(C)(C)Nc1c([N+](=O)[O-])c(=O)sc2ccccc12 | -10.8% (inactive) |
| NC(=O)C1CCN(C(=O)c2ccc3c(=O)n(Cc4ccco4)c(SCC(=O)c4ccccc4)nc3c2)CC1 | -1.82% (inactive) |
| CN(CCO)c1nc(N)c(C#N)c(CC#N)c1C#N | -7.58% (inactive) |
| CCOc1ccccc1N1CCN(CC(=O)NC(=O)NCc2ccco2)CC1 | -1.18% (inactive) |
| COc1ccc(NC(=O)N2CCCCCC2)c(OC)c1 | -4.07% (inactive) |
| Cn1c(N)c(C(=O)COC(=O)c2cnc(Cl)c(Cl)c2)c(=O)n(C)c1=O | -6.46% (inactive) |
| CC(C)Cn1c(N)c(C(=O)COC(=O)c2ccc(Cl)cc2)c(=O)n(C)c1=O | 11.4% (inactive) |
| O=c1c2c(nc3nc(NCc4cccc(Cl)c4)[nH]n13)CCC2 | 2.7% (inactive) |
| O=c1c2c(nc3nc(NCc4ccccc4Cl)[nH]n13)CCC2 | -14.3% (inactive) |
| CCOc1ccccc1CNc1nc2nc3c(c(=O)n2[nH]1)CCC3 | -2.76% (inactive) |
| COc1ccccc1CNc1nc2nc3c(c(=O)n2[nH]1)CCC3 | 0.1% (inactive) |
| O=C(CO/N=C/c1ccccc1OC(F)F)NCc1ccco1 | -2.9% (inactive) |
| O=S(=O)(c1ccc(Cl)nc1)N1CCN(c2ncccn2)CC1 | -8.21% (inactive) |
| CN(C)CCCNc1ncc(C(F)(F)F)cc1Cl | 4.38% (inactive) |
| CC1=C(C(=O)Nc2ccc(C)cc2C)C(c2ccc(Cl)cc2)n2nc(C(=O)OC(C)C)nc2N1 (stereo unspecified) | 5.54% (inactive) |
| CN(C)CCNC(=O)/C(=C/c1ccc(-c2ccc(Cl)cc2)o1)NC(=O)c1ccccc1 | 10.2% (inactive) |
| CN(C)CCCNC(=O)/C(=C\c1ccc(-c2cccc([N+](=O)[O-])c2)o1)NC(=O)c1ccccc1 | -5.38% (inactive) |
| CN(C)CCNC(=O)/C(=C/c1ccc(-c2cccc(Cl)c2)o1)NC(=O)c1ccccc1 | 5.87% (inactive) |
| CN(C)CCCNC(=O)/C(=C\c1ccc(-c2ccc(Br)cc2)o1)NC(=O)c1ccccc1 | 6.54% (inactive) |
| COC(=O)C1=C(c2cc3ccccc3s2)C[C@@H]2CC[C@H]1N2C(=O)NCCCOC(C)C | -2.33% (inactive) |
| Cc1cccc(/N=C/c2c(C)[nH]n(-c3ccccc3)c2=O)n1 | -10.6% (inactive) |
| O=C(Cn1nc(CNc2ccc(Br)cc2)[n+]2c1CCCCC2)c1ccc([N+](=O)[O-])cc1 | 28.2% (inactive) |

| SMILES | inhibition |
| --- | --- |
| O=C(Cn1nc(CNc2ccc(Cl)cc2)[n+]2c1CCCCC2)c1ccccc1 | 9.42% (inactive) |
| COC(=O)CN1C(=O)[C@@H]2[C@H](C1=O)[C@@H]1CC(C(=O)OC)=C[C@@H](C(=O)OC)[C@@H]3C1=C(C(=O)[C@@]3(C)NC(=O)c1ccccc1)[C@@H]2C | -6.86% (inactive) |
| CS(=O)(=O)N(CCc1ccccc1)CC(=O)NCc1ccccc1Cl | 6% (inactive) |
| COc1ccc(CSc2nnc(C)n2N)cc1Br | -9.64% (inactive) |
| COc1cc(/C=C(\NC(C)=O)C(=O)NC(C)(C)C)ccc1OC(C)=O | -3% (inactive) |
| COC(=O)CSc1nc(N)c(C#N)c(C(C)C)c1C#N | 0.87% (inactive) |
| CCCOC(=O)CSc1nc(N)c(C#N)c(CC)c1C#N | -6.1% (inactive) |
| CCOC(=O)CSc1nc(C)cc(C)c1C#N | -7.74% (inactive) |
| COC(=O)CSc1nc(N)c(C#N)c(-c2ccc(O)cc2)c1C#N | -2.05% (inactive) |
| COc1ccc(N(CC(=O)Nc2c(C)n(C)n(-c3ccccc3)c2=O)S(=O)(=O)c2ccc(F)cc2)cc1 | -0.85% (inactive) |
| CC(C)OC(=O)CSc1nnc(-c2cnccn2)n1-c1ccccc1 | -8.06% (inactive) |
| CC(NC(=S)Nc1ccc([N+](=O)[O-])cc1)c1ccncc1 (stereo unspecified) | 2.79% (inactive) |
| CC(C)(C)Nc1nc(SCc2ccccc2)nc(N2CCOCC2)n1 | 1.1% (inactive) |
| O=C(NCc1ccco1)C(=O)NCC1OCCN1S(=O)(=O)c1ccc(F)cc1 (stereo unspecified) | 0.03% (inactive) |
| Nc1c2c(nc3ccc(Br)cc13)N(c1ccccc1)CC2 | 14.3% (inactive) |
| Nc1c2c(nc3ccccc13)N(C1CCCCC1)CC2 | 1.71% (inactive) |
| COC(=O)c1cnn(-c2nc3c(C)cccc3s2)c1C | -0.32% (inactive) |
| CCOC(=O)c1cnn(-c2nc3c(C)cccc3s2)c1C | -7.79% (inactive) |
| O=C(O)COCc1nc2ccccc2s1 | 0.38% (inactive) |
| CCCC(=O)N1CCN(c2ccc([N+](=O)[O-])cc2Cl)CC1 | 6.77% (inactive) |
| CCCC(=O)N1CCN(c2ccc(NC(=O)c3cc4ccccc4o3)cc2Cl)CC1 | 11% (inactive) |
| O=C(Nc1cccc(Cl)c1N1CCCCC1)c1ccc(N2CCOCC2)c([N+](=O)[O-])c1 | 2.9% (inactive) |
| CCCC(=O)N1CCN(c2ccc(NC(=O)c3ccco3)cc2)CC1 | -4.48% (inactive) |

| SMILES | inhibition |
| --- | --- |
| CCCC(=O)N1CCN(c2ccc(NC(=O)c3ccc(Br)o3)cc2)CC1 | -2.24% (inactive) |
| O=C(Nc1cccc(Cl)c1N1CCOCC1)c1ccc([N+](=O)[O-])o1 | 1.19% (inactive) |
| CC(=O)N1CCN(c2ccc(NC(=O)c3ccc(N4CCCC4)c([N+](=O)[O-])c3)cc2Cl)CC1 | 44.6% (inactive) |
| O=C(Nc1ccc(N2CCOCC2)c(Cl)c1)c1ccc(Br)o1 | 5.36% (inactive) |
| O=C(O)c1ccc(NC(=O)C2C3CCC(C3)C2C(=O)O)cc1 (stereo unspecified) | 0.17% (inactive) |
| Cn1nc(-c2ccccc2)cc1NC(=O)Nc1ccc(C(C)(C)C)cc1 | 8.89% (inactive) |
| Cn1ncc(Br)c1NC(=O)Nc1ccc(OC(F)(F)F)cc1 | 5.76% (inactive) |
| COc1ccc(S(=O)(=O)N2CCCC(C(=O)NCc3ccncc3)C2)cc1 (stereo unspecified) | -3.7% (inactive) |
| CN(C)/C=C/C(=O)c1ccc(N2CCN(c3ncc(C(F)(F)F)cc3Cl)CC2)cc1 | -11.4% (inactive) |
| CCOC1(OCC)C(c2ccc(N)cc2)C(C#N)(C#N)C1(OCC)OCC (stereo unspecified) | -7.48% (inactive) |
| CC(C)(C)S(=O)(=O)c1cnc(-c2ccccn2)nc1N | -8.12% (inactive) |
| COc1ccc(-c2nnc(SCC(=O)c3cccs3)o2)cc1 | 12.7% (inactive) |
| O=C(CSc1nnc(-c2ccncc2)o1)c1cccc([N+](=O)[O-])c1 | -6.49% (inactive) |
| COc1ccc(-c2nnc(SCC#CCO)o2)cc1OC | -8.82% (inactive) |
| O=C(CSc1nnc(-c2cccs2)o1)c1cccs1 | 11.9% (inactive) |
| OCC#CCSc1nnc(-c2ccncc2)o1 | -1.67% (inactive) |
| O=C(OCC#CCSc1nnc(-c2cccc3ccccc23)o1)c1cccs1 | 60.9% (inactive) |
| O=C(NCCSc1ccccc1)c1ccccc1 | -18.6% (inactive) |
| O=C(c1ccco1)[C@@H]1[C@@H]2C(=O)N(c3ccccc3)C(=O)[C@@H]2C2c3ccccc3C=CN21 (stereo partly specified) | -13.4% (inactive) |
| COc1ccc(C)cc1S(=O)(=O)N(CC(=O)Nc1cccc([N+](=O)[O-])c1)c1ccccc1 | 0.46% (inactive) |
| Cc1cc(N2CCN(c3cccc(C)c3C)CC2)nc(-c2ccccc2)n1 | 6.21% (inactive) |
| CC(C)(C)C(=O)Nc1nnc(Cc2ccccc2)s1 | 10.8% (inactive) |
